# Laboratory results taken from PubChem BioAssay AID504806 (National Center for Advancing Translational Sciences (NCATS), 2011).
# The source made the active and inactive calls. Calls come from the whole dose curve; as a rule, active = well fitted activation curve with a large enough effect; inactive = flat fitted curve, though single readings scatter.
# Assay: Followup screen of LOPAC molecules that induce DNA re-replication in SW480 adenocarcinoma cells
# Conditions: Hoechst nuclear DNA content imaging, 48 h; series mostly up to 46.1 µM; activation (re-replication): at the top concentration
# Text: NIH Molecular Libraries Probe Production Network [MLPCN] NIH Chemical Genomics Center [NCGC] MLPCN Grant: Fast Track K99 CA136555 Assay Provider: Melvin DePamphilis, NICHD, NIH Assay Overview Eukaryotic cells normally restrict genome duplication to once per cell division. When this process is aberrant, DNA re-replication occurs when cells reinitiate DNA replication before the first round of replication is complete. DNA re-replication induces the DNA damage response, arrests cell proliferation, and triggers apoptosis. The cell cycle components cyclin A, Cdt-1, Cdc6 and geminin are critical regulators of this process and their misregulation results in DNA re-replication in normal and cancer cells. To identify compounds that induce re-replication in normal cells, an image-based assay was used to measure DNA content of nuclei, as detected by the fluorescent DNA binding dye, Hoechst. Cell nuclei were imaged by a fluorescence scanning plate imager and compounds that induce DNA re-replication were identified by the increase of nuclei with elevated fluorescence intensity.
# Assay Protocol Summary For screening, 250 cells in 5 uL/well were dispensed into black clear 1536-well plates (Aurora) using a solenoid-based dispenser. Following transfer of 23 nL compound or DMSO vehicle by a pin tool, the plates were incubated 48 hr at 37 C and 5% CO2. After addition of 1 uL/well Hoescht stain, the plates were incubated 40 min at 37 C, 5% CO2 and total intensity of fluorescent objects (nuclei) were enumerated by an Acumen Explorer Ex3 (TTP LabTech) fluorescence scanning plate imager (405 nm excitation, 500-530 nm emission). Keywords: NIH Roadmap, MLPCN, MLI, MLSMR, qHTS, NCGC, DNA replication, cancer
SMILES,Potency,activation (re-replication)
CCN(CC)C(=S)SSC(=S)N(CC)CC,30 nM (active),
CCCCCCN(CCCCCC)C(=O)Cc1c(-c2ccc(F)cc2)[nH]c2ccccc12,26800 nM (active),
CC(=O)[O-].CS(C)=O.[Cu+],,2.13% (inactive)
CC(=O)[O-].CCN(CC)C(=S)SSC(=S)N(CC)CC.[Cu+],37.8 nM (active),
CS(C)=O.[Cl-].[Cl-].[Cu+2],,5.94% (inactive)
CCN(CC)C(=S)SSC(=S)N(CC)CC.[Cl-].[Cl-].[Cu+2],37.8 nM (active),
